# Screens (PubChem BioAssay)
# Rows were chosen to be rich in hits. Some 2.4% of all compounds tested hit in one or more screens of this group.
# NOD2 RIPK2 PPI: NOD2-RIPK2 protein interaction inhibition. AID 624267. CHO BLA complementation NOD2-RIPK2, CCF4 ratio. 360,000 tested, 0.38% active. O43353. inhibition, % at 4.98 µM; in the data active = inhibition above about 21%;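 also: 0% = vehicle only and 100% = reference blocker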
# Target sequence (O43353 whole entry, looked up): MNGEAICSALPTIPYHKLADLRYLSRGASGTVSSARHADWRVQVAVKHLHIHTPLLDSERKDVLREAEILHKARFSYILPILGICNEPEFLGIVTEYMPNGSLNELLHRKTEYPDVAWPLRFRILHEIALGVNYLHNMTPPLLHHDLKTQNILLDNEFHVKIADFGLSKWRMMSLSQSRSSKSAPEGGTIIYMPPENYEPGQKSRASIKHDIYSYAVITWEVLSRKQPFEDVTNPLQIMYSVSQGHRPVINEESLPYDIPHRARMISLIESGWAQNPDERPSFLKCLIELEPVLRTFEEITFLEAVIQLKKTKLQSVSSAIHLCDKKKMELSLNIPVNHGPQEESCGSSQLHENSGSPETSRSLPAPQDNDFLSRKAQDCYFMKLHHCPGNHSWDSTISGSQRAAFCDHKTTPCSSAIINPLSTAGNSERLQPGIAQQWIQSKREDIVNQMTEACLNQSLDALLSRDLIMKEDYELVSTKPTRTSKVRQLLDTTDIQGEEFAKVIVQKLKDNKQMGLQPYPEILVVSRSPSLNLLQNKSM
# TLR9-MyD88 block: blocks human TLR9 binding to MyD88; 340,000 tested, 0.21% active; CHO BLA complementation TLR9-MyD88, CCF4 FRET ratio; inhibition, % at 4.98 µM;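 active = inhibition above the mean over all tested compounds plus 3 SD, cut at about 21% in these data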;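 also: 0% = DMSO only wells and 100% = clavulanate BLA inhibitor control wells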
# TLR4-MyD88 BLA: TLR4-MyD88 interaction inhibition in cells. O00206+Q99836. HeLa CL3-4 TLR4/MyD88 BLA complementation, FRET ratio. inhibition, % at 8.4 µM. 200,000 tested, 0.18% active. AID 861; in the data active = inhibition above about 25%;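 also: 0% = vehicle and 100% = reference inhibitor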
# ABHD5-PLIN5 inh: blocks binding of human ABHD5 to perilipin-5 | Q00G26+Q8WTS1 | Split G. princeps luciferase complementation, luminescence, 4 h | inhibition, % at 4 µM | 360,000 tested, 0.78% active | AID 602281;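 active = inhibition above the mean inhibition across every tested compound plus 3 SD, cut at about 22% in these data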;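 also: 0% = DMSO only wells and the 100% control is not disclosed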
# m5-HT2A agonist: activates the mouse 5-HT2A serotonin receptor. CHO-K1 mHTR2A beta-arrestin complementation, luminescence; percent of 30 µM serotonin response. P35363. AID 624169. 360,000 tested, 0.66% active. activation, % at 7.6 µM;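 active = activation above a run cutoff, the mean activation of all tested compounds plus 3 SD, cut at about 14% in these data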;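 also: 0% = plate median of compound wells and 100% = 30 µM serotonin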
# CRFBP-R2 block: blocks CRF-induced signaling of the CRF-BP/CRF-R2 complex; HEK293 CRF-R2/CRF-BP, CRF-induced calcium fluorescence; inhibition, % at 11.8 µM; 350,000 tested, 0.59% active; AID 588475;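 active = inhibition of the ligand-induced calcium signal above about 50% at the single tested concentration, limit read from the data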
# MOR ag counter: activates human mu opioid receptor in HTR2A counterscreen; shares compounds with m5-HT2A agonist; U2OS OPRM1 beta-arrestin PathHunter, luminescence; DMSO 0%, DAMGO 9.3 µM 100%; activation, % at 9.3 µM; 2,300 tested, 5.3% active; AID 624380;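 active = mean activation above the mean of DMSO-only wells plus 3 SD, cut at about 0.5% in these data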
# HTR2A ag conf: confirmation of mouse HTR2A serotonin receptor agonists. shares compounds with m5-HT2A agonist. CHO-K1 PathHunter beta-arrestin recruitment, luminescence; DMSO 0%, 30 µM serotonin 100%. activation, % at 7.6 µM. 2,300 tested, 19% active;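 active = mean activation across triplicates above the hit threshold derived in the original primary screen, cut at about 15% in these data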
# Starred values were filed as active, the others as inactive; · = no result shown.
SMILES,NOD2 RIPK2 PPI,TLR9-MyD88 block,TLR4-MyD88 BLA,ABHD5-PLIN5 inh,m5-HT2A agonist,CRFBP-R2 block,MOR ag counter,HTR2A ag conf
N#Cc1ccc(CN2Cc3ccccc3-n3nncc3C2)cc1,-10.9,-5.5,·,-9.1,5.4,10.1,·,·
CN1CCCC1c1ccc(=O)[nH]c1 (stereo not drawn),-5.6,9.3,·,7.4,2.5,-13.1,·,·
COc1ccc(C(=O)CC(c2ccc3c(c2)OCO3)c2c(O)c3ccccc3oc2=O)cc1OC (stereo not drawn),-0.9,16.9,·,3.6,6.0,12.9,·,·
C[C@@H]1CN([C@H](C)CO)C(=O)CCCn2nncc2CO[C@@H]1CN(C)C(=O)Oc1ccccc1,0.4,9.1,·,-0.2,2.6,24.6,·,·
COc1ccc(S(=O)(=O)N2Cc3cnnn3-c3ccccc3C2C#N)cc1 (stereo not drawn),-15.1,4.5,·,0.6,2.5,-11.9,·,·
O=c1[nH]c2ccccc2n1C1CCN(C(CCc2ccccc2)c2nnnn2-c2ccc3c(c2)OCCO3)CC1 (stereo not drawn),-5.9,·,·,14.3,8.7,·,·,·
COc1cccc(CCNCc2c(F)cccc2F)c1,3.1,13.6,2.1,0.4,20.8*,-16.6,-0.7,2.8
COc1ccc2[nH]cc(CCNCc3cccnc3)c2c1,4.4,-0.4,·,8.6,1.5,8.4,·,·
COc1ccc(CN2Cc3cc(N4CCOCC4)ccc3-n3nncc3C2)cc1,-43.4,·,·,-6.0,-0.3,·,·,·
CCC(C)NC(=O)CCC(=O)OC1O[C@H]2OC3(C)CC[C@H]4[C@H](C)CCC(C1C)C24OO3 (stereo partly drawn),-1.3,1.6,·,-3.5,-3.9,8.6,·,·
CCCCCSc1cc(OC)c(CCNC)cc1OC,-0.3,1.3,-8.2,3.4,15.5*,-12.8,-0.2,5.9
CCCCCCCSc1cc(OC)c(CCNC)cc1OC,-0.5,-4.4,-6.0,10.2,46.3*,-16.0,0.4,16.6*
Fc1ccccc1CNCCc1ccc2c(c1)OCO2,-7.7,-17.9,·,6.6,20.7*,0.7,-0.5,13.2
CCC(C)C(NC(=O)CCCNC(=O)CCC(=O)OC1O[C@H]2OC3(C)CC[C@H]4[C@H](C)CCC(C1C)C24OO3)C(=O)O (stereo partly drawn),-3.6,-11.5,·,-1.4,20.6*,·,0.6*,-3.9
CC(=O)C1C(N2CC2)CC2C3CC=C4CC(O)CCC4(C)C3CCC21C (stereo not drawn),-10.2,-3.4,·,1.2,33.0*,4.2,-0.6,2.1
CC(C)(C)n1nnnc1C(c1cccs1)N1CCC2(CC1)C(=O)NCN2c1ccccc1 (stereo not drawn),-4.1,·,·,5.5,1.1,·,·,·
COc1ccc(-n2nnnc2C(c2ccccc2OC(F)(F)F)N2CCC(n3c(=O)[nH]c4ccccc43)CC2)cc1 (stereo not drawn),-8.8,·,·,3.0,15.7*,·,·,7.1
CC(C)[C@@]1(NC(=O)[C@@H]2C[C@@H]3c4cccc5[nH]cc(c45)C[C@H]3N(C)C2)O[C@@]2(O)[C@@H]3CCCN3C(=O)[C@H](Cc3ccccc3)N2C1=O,-15.6,-7.8,3.1,-4.8,29.8*,-29.8,-0.3,83.0*
CC1=C(N2CC2)C(=O)C(CO)=C(N2CC2)C1=O,-12.1,-20.4,·,-8.5,1.4,32.5,·,·
COc1ccc(OC(=O)N(C)C[C@@H]2OCc3cnnn3CCCC(=O)N([C@@H](C)CO)C[C@@H]2C)cc1,-5.2,2.7,·,-2.5,-1.2,5.3,·,·
COc1cccc(CNCCc2c[nH]c3ccccc23)c1,-3.4,-3.6,·,3.2,32.0*,-8.8,0.0,34.3*
O=[N+]([O-])c1c(Cl)c(Cl)c(Cl)c(Cl)c1Cl,1.4,8.5,·,-1.4,4.7,8.9,·,·
Cc1cccc(C)c1-n1nnnc1C(c1cccs1)N1CCC2(CC1)C(=O)NCN2c1ccccc1 (stereo not drawn),-9.7,·,·,-0.2,2.0,·,·,·
Clc1ccc2sc(C3CCNCC3)nc2c1,1.3,-5.3,·,1.1,37.7*,-2.1,-0.6,15.5*
Cn1c(O)c(C(c2ccncc2)c2c(O)n(C)c(=S)n(C)c2=O)c(=O)n(C)c1=S,-1.7,-13.8,-4.4,14.3,1.2,36.8,·,·
SMILES,NOD2 RIPK2 PPI,TLR9-MyD88 block,TLR4-MyD88 BLA,ABHD5-PLIN5 inh,m5-HT2A agonist,CRFBP-R2 block,MOR ag counter,HTR2A ag conf
CCOC(=O)c1c(C)n(C(C)C)c2ccc(OC(=O)c3ccc(N4C(=O)CCC4=O)cc3)cc12,-5.1,-11.0,2.3,4.6,16.1*,-3.0,0.4,2.9
Fc1ccc(CCNCc2cccc(Cl)c2)cc1,-2.1,-5.5,4.9,12.4,24.2*,-19.8,-0.1,7.3
O=C(NCc1cccnc1)C(Cl)(Cl)Cl,-3.4,7.6,-14.9,1.8,23.8*,13.2,-0.6,-3.8
Clc1ccc2[nH]c3c(c2c1)CCNC3,9.5,5.7,·,6.9,16.0*,-25.5,-0.5,9.1
CCOC(=O)[C@]12Cc3cc(C)ccc3[C@H]1N(Cc1ccccc1)C(=O)c1cc(F)c(F)cc12,10.4,·,·,9.4,-1.7,·,·,·
Clc1cccc(CNCCc2ccc3c(c2)OCO3)c1,-10.3,-17.6,·,0.3,32.3*,-6.9,-0.4,8.2
Clc1ccc(N2CCNCC2)nn1,2.6,6.2,-2.7,0.1,14.9*,4.9,-0.6,0.4
COc1ccc(C(c2nnnn2-c2ccc3c(c2)OCCO3)N2CCC(n3c(=O)[nH]c4ccccc43)CC2)cc1 (stereo not drawn),-7.0,·,·,11.1,18.5*,·,·,15.1*
CCC(c1nnnn1-c1ccc(OC)cc1)N1CCC(n2c(=O)[nH]c3ccccc32)CC1 (stereo not drawn),9.0,·,·,6.1,2.9,·,·,·
Fc1ccccc1CNCCc1c[nH]c2ccccc12,0.7,-1.4,·,-0.6,18.9*,-0.7,-0.5,24.4*
COC(=O)C1=C(c2ccc(F)cc2OCc2ccccc2)C[C@@H]2CC[C@H]1N2C(=O)NCc1cccc(C(F)(F)F)c1,-4.5,-3.8,·,-5.8,-15.1,-11.2,·,·
O=C(CCN1CC1)OCCOC(=O)CCN1CC1,8.2,-5.0,·,7.6,6.0,7.6,·,·
COc1ccc(N2C(=O)C(=O)N(c3ccc(OC)cc3)P2(=O)N(CCCl)CCCl)cc1,-9.2,-3.6,·,-2.5,1.1,6.2,·,·
COc1cc(C(=O)N/N=C/C23CC[C@@H](O)CC2(O)CC[C@@H]2[C@@H]3CCC3(C)C(C4=CC(=O)OC4)CCC23O)ccc1O (stereo partly drawn),-11.6,-0.3,·,-2.2,14.8*,-11.4,-0.2,-3.1
Cc1ccc(N=Cc2c(O)n(C)c(=O)n(C)c2=O)cc1,-4.6,15.8,·,-1.7,-3.1,-1.5,·,·
